The record followed here is ChEMBL document CHEMBL3988442, “University of Dundee, Small-Polar-MMV Screening Library” (2021).

For some of these results: Measured potencies and affinities stand elsewhere.

Common to all, as to design: scale not given: direction of the effect not stated beside the values
In assay [1] the target is Protein translocase subunit SecA (Escherichia coli (strain K12)) (UniProt P10408). Nature of the assay: Assay to Identify E. coli SecA ATPase Inhibitors. The class given is functional. The following applies: 30 µM.
Sequence of Protein translocase subunit SecA (Escherichia coli (strain K12)) (P10408 whole entry): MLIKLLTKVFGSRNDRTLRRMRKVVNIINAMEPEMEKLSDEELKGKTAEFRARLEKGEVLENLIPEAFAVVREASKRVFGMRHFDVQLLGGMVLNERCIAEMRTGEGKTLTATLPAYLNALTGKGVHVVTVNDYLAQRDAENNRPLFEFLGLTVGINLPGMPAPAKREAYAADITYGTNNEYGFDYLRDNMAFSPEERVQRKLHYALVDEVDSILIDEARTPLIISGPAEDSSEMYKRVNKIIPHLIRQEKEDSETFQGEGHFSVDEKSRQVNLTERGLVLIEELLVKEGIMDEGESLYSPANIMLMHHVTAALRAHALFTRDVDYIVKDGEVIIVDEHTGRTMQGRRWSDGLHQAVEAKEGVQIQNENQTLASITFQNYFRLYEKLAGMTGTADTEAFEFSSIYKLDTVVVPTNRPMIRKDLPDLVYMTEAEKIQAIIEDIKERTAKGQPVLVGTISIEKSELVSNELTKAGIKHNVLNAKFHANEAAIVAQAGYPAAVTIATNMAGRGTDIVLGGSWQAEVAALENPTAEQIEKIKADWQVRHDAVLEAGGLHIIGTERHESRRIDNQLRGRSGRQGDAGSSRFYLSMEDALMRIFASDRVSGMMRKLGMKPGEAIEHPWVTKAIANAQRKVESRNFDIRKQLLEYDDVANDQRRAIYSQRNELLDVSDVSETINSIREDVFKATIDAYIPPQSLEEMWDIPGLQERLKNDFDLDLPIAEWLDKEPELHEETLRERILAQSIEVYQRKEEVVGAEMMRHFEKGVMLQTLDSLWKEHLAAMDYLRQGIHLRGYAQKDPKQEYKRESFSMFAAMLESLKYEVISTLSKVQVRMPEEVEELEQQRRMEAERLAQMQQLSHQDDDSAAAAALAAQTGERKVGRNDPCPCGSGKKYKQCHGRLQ
Assay [2] addresses T1, Ubiquitin-activating enzyme e1, putative (Leishmania donovani (strain BPK282A1)) (UniProt E9BSI1).
T1 sequence (whole entry): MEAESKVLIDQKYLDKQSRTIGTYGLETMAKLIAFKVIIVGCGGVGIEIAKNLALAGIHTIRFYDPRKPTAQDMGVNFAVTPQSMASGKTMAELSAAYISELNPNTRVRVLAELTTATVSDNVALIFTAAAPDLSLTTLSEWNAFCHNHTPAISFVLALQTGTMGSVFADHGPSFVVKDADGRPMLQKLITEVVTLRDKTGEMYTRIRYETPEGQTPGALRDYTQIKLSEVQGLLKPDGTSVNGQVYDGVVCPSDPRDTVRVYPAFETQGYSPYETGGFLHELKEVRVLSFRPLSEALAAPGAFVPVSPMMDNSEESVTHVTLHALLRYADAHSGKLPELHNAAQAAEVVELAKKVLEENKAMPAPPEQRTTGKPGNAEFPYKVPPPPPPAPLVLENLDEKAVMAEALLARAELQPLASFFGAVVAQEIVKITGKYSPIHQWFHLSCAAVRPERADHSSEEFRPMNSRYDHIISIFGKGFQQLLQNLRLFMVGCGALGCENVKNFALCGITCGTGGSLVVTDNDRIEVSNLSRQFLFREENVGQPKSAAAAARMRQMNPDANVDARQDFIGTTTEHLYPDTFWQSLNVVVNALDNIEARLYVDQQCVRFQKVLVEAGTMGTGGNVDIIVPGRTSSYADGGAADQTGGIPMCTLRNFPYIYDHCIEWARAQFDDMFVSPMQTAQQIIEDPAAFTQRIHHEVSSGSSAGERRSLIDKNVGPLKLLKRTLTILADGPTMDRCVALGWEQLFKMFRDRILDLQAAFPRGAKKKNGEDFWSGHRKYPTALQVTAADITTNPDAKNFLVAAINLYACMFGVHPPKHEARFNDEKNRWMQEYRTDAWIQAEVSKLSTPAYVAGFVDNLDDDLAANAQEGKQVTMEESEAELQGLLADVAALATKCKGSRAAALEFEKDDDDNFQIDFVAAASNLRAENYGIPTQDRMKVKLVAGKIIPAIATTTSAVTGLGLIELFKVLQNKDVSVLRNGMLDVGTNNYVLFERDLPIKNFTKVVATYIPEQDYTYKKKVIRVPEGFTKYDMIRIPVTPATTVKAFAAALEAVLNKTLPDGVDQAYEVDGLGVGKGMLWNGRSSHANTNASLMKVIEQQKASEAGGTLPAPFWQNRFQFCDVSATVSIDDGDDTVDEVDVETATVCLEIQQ
Nature of the assay: Leishmania donovani Ubiquitin Activating Enzyme (LdE1). As to conditions: 30 µM. The format is functional.

The target of assay [3] is AMP-activated protein kinase, AMPK (Homo sapiens) (UniProt P54646+O43741+P54619+Q9UGJ0+Q9Y478+Q13131+Q9UGI9). Nature of the assay: AMP-dependent Kinase enzyme assay. An in vitro enzyme assay that detects ADP turnover that is directly proportional to AMPK activity. This uses naive AMPK that is activated during the assay with MK-8722. The following applies: 30 µM. The class given is functional.

For assay [4], the target named is Sialic acid-binding Ig-like lectin 9 (Homo sapiens) (UniProt Q9Y336). Nature of the assay: Hs-Siglec9 ALPHAscreen SOP 20170721. As to conditions: 10 µM.
Sequence of Sialic acid-binding Ig-like lectin 9 (Homo sapiens) (Q9Y336 whole entry): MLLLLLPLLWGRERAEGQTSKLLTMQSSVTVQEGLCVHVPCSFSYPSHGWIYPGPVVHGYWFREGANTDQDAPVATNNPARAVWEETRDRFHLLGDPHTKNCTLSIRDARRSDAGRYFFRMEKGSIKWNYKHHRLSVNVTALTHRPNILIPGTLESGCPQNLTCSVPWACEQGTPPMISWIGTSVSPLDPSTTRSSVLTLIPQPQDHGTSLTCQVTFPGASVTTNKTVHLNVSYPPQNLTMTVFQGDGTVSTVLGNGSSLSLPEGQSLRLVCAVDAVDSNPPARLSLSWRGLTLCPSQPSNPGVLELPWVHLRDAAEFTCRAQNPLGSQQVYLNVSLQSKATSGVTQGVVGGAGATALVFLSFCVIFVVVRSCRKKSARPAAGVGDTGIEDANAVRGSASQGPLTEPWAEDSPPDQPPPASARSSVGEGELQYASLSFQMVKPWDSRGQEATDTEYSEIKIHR
A further assay deals with Trypanosoma cruzi. Put plainly: Trypanosoma cruzi phosphomannomutase and mannose-1-phosphate guanylyltransferase assay. The format is functional. The following applies: 10 µM.
For assay [5], the target named is T2, Arginase-2, mitochondrial (Homo sapiens) (UniProt P78540).
T2 sequence (whole entry): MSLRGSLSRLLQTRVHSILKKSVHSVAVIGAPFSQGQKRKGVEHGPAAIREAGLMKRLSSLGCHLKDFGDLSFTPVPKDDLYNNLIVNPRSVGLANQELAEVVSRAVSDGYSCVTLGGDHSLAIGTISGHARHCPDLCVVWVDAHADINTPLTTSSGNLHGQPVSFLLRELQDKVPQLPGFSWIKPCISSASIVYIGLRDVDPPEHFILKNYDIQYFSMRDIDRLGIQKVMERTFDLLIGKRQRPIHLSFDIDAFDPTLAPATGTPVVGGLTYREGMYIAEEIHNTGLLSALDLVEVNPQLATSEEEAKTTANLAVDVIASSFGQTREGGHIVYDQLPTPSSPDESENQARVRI
Put plainly: in vitro enzyme assay to detect the production of urea directly proportional to the activity of Arginase II. Further: in the data most compounds retested in dose-response had high values. As to conditions: 33.3 µM. The class given is functional.

Assay [6] deals with T3, Proteasome subunit beta (Trypanosoma cruzi) (UniProt O96673).
T3 sequence (whole entry): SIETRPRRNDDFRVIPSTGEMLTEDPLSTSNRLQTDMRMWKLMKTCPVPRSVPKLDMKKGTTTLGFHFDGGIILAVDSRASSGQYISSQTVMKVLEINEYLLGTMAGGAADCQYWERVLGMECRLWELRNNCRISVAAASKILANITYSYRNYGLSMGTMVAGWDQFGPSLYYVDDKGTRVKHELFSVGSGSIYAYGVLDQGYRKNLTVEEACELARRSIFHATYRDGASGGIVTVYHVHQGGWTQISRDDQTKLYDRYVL
Put plainly: Trypanosoma cruzi proteasome chymotrypsin-like activity (TcProtChymo) assay. Further: in the data most compounds retested in dose-response had high values. The format is functional. As to conditions: 9.37 µM.

The species named for another assay is Homo sapiens. Nature of the assay: To identify inhibition of the IFN signalling (Jak-Stat) pathway via expression of an eGFP reporter gene under the control of an IFN-stimulated response element (ISRE) containing MxA promoter. The class given is functional. As to conditions: 30 µM.
Assay [7] addresses T4, Tyrosyl-tRNA synthetase, putative (Trypanosoma cruzi (strain CL Brener)) (UniProt Q4DSP6).
T4 sequence (whole entry): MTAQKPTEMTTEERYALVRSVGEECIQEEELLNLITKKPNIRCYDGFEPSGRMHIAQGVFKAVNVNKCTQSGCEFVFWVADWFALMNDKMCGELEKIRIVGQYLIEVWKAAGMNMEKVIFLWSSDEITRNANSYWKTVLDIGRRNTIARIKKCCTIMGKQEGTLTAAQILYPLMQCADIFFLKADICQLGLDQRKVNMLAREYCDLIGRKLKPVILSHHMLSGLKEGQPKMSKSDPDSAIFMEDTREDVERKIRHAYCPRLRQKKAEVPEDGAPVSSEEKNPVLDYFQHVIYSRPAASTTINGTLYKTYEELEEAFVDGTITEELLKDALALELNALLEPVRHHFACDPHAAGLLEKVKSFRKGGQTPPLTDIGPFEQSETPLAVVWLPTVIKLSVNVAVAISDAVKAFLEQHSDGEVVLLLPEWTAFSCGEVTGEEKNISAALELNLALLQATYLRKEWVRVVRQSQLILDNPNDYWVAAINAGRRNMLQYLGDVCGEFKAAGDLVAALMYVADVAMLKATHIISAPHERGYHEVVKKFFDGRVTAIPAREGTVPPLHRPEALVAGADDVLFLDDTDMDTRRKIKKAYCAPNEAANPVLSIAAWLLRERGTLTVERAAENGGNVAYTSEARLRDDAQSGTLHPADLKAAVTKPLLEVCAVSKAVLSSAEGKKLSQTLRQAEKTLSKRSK
Nature of the assay: Trypanosoma cruzi tyrosyl tRNA synthetase (TcYRS) _High Tyrosine SOP. Further: in the data most compounds retested in dose-response had high values. As to conditions: 30 µM. The class given is functional.

Assay [8] addresses T4, Tyrosyl-tRNA synthetase, putative (Trypanosoma cruzi (strain CL Brener)). Put plainly: Trypanosoma cruzi tyrosyl tRNA synthetase (TcYRS) SOP. As to conditions: 30 µM. The class given is functional.
Assay [9] has as its target Chromo domain-containing protein 1 (Saccharomyces cerevisiae (strain ATCC 204508 / S288c) (Baker's yeast)) (UniProt P32657). Nature of the assay: ScCHD-1 Enzyme Inhibition Assay. Further: in the data most compounds retested in dose-response had high values. The format is functional. The following applies: 30 µM.

Sequence of Chromo domain-containing protein 1 (Saccharomyces cerevisiae (strain ATCC 204508 / S288c) (Baker's yeast)) (P32657 whole entry, the tested form may be a part): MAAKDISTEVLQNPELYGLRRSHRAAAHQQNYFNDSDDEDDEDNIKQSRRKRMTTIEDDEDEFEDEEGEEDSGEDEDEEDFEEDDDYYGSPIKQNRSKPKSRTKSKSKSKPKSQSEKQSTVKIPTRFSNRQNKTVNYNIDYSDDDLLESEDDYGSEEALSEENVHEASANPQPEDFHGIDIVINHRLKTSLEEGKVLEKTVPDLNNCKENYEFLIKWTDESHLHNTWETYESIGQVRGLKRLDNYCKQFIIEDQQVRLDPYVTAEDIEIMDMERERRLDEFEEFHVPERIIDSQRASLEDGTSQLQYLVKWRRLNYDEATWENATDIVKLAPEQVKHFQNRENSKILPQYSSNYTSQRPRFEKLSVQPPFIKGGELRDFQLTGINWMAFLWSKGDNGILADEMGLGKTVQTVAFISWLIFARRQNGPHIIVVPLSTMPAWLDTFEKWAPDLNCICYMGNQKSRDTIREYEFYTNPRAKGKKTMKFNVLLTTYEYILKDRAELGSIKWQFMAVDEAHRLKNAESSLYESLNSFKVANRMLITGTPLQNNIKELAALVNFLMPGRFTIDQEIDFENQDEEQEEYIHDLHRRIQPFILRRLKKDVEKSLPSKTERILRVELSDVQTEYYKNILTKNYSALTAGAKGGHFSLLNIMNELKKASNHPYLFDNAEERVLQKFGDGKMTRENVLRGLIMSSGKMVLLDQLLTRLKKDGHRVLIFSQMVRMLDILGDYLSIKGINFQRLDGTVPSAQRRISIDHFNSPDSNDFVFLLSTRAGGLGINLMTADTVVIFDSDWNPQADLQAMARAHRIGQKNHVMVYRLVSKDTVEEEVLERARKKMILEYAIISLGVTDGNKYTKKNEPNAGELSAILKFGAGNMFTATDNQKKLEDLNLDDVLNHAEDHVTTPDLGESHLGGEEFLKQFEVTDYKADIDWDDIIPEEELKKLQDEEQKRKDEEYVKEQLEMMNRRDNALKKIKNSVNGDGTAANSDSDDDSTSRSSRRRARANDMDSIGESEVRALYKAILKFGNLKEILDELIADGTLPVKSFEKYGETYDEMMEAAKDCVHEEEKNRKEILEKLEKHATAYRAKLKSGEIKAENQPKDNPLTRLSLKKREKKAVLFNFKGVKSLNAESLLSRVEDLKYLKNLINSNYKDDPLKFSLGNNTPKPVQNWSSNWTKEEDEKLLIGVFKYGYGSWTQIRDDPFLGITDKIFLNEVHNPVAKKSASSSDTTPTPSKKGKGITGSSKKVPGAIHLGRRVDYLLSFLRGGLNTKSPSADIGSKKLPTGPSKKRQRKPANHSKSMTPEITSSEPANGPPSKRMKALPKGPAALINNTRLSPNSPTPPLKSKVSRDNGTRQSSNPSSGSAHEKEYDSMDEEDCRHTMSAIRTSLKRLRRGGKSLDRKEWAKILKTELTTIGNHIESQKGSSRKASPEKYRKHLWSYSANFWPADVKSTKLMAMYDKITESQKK

For `CN(Cc1cnn(C)c1)C(=O)NC1CCC(O)CC1` (stereo unspecified), the Percent Effect in assay [1] is -2.67%; in assay [2] it was 4.17%; in assay [3] it was -6.32%; in [4] it was 15.8%; with Trypanosoma cruzi, 2.82%; in assay [5], 9.71%. Further, the Percent Effect is 13% in assay [6]; -3.51% in the assay filed under Homo sapiens; 0% in assay [7]; 2.56% in assay [8]; -2.95% in [9].
As for `NC(=O)C1CN(C(=O)Nc2ccccc2-c2cccs2)CCO1` (stereo unspecified), the Percent Effect in assay [1] is -6.75%; in [2] it was 18.9%; in [3], -3.93%; in assay [4] it was 20.2%; in the assay on Trypanosoma cruzi it was 5.66%; in [5] it was -2.4%. Further, the Percent Effect in [6] is -3.23%; in the assay listed under Homo sapiens it was 6.89%; in [7], 2.97%; in assay [8], 18.3%; in assay [9] it was -6.91%.
With `Cc1cccc(CN2C[C@@H]3CN(C(=O)NC(C)C)C[C@@H]3C2=O)c1`, the Percent Effect in [1] is 0.524%; in assay [2] it was 5.2%; in assay [3] it was 3%; in assay [4], 7.17%; in the assay on Trypanosoma cruzi, -1.87%; in assay [5], -35.9%. Also, the Percent Effect in assay [6] was 11.2%; in the assay filed under Homo sapiens, -7.06%; in assay [7] it was 6.45%; in assay [8], 13.6%; in [9], 1%.
Consider `O=C(N1CCCC1)N1CCc2ncnc(C3CCOC3)c2CC1` (stereo unspecified), for which the Percent Effect in assay [1] was 2.86%; in [2], -2.67%; in assay [3] it was 9.11%; in [4], 2.99%; with Trypanosoma cruzi, -0.591%; in assay [5] it was 3.5%. Moreover, the Percent Effect was 7.14% in assay [6]; 3.4% in the assay filed under Homo sapiens; 3.19% in [7]; -1.28% in assay [8]; -1.1% in assay [9].
For `CCc1nc(CN2CCN(C(=O)c3cnccn3)CC2)cs1`, the Percent Effect in [1] is -2.42%; in assay [2], 5.41%; in assay [3], -4.67%; in assay [4] it was 12.2%; in the assay with Trypanosoma cruzi, 4.92%; in assay [5], -5.73%. The Percent Effect in assay [6] was 15.3%; in the assay listed under Homo sapiens it was 11.6%; in assay [7], 1.98%; in assay [8], 11%; in assay [9], -2.71%.
For the compound `Cc1ccc(-n2nnc(C(=O)NS(C)(=O)=O)c2C2CC2)cc1`, the Percent Effect is -1.84% in [1]; 0% in [2]; -7.9% in [3]; 0.772% in assay [4]; 7.52% with Trypanosoma cruzi; -1.66% in [5]. Moreover, the Percent Effect in [6] was -0.179%; in the assay listed under Homo sapiens, 12.9%; in assay [7] it was 2.97%; in assay [8] it was 13.4%; in assay [9], 3.65%.
Take `O=C(O)c1ccc(S(=O)(=O)Nc2ccc(Cl)c(F)c2)c(F)c1`: the Percent Effect is -2.14% in assay [1]; -2.7% in [2]; -7.96% in assay [3]; 15.3% in assay [4]; 1.04% in the assay on Trypanosoma cruzi; 1.6% in assay [5]. For the same compound, the Percent Effect in assay [6] was -1.08%; in the assay listed under Homo sapiens it was 8.28%; in [7], -13.3%; in assay [8], -18.5%; in [9], -4.26%.
As to `CCN1CCCC1CN(CCN(C)C)S(=O)(=O)c1ccc(C#N)cc1` (stereo unspecified), the Percent Effect was -3.88% in assay [1]; 5.48% in [2]; -10.9% in [3]; 21.3% in [4]; 4.5% in the assay with Trypanosoma cruzi; 0.909% in assay [5]. Besides, the Percent Effect in assay [6] was 3.73%; in the assay filed under Homo sapiens, 3.29%; in assay [7], 4.3%; in assay [8] it was 15%; in [9] it was -5.33%.
Turning to `Cc1ccc2cc(C3(O)CCN(C(=O)CN4CCCC4)CC3)ccc2n1`, the Percent Effect in assay [1] was -2.77%; in assay [2] it was -1.39%; in assay [3], -1.64%; in assay [4] it was -0.537%; in the assay on Trypanosoma cruzi, -4.96%; in [5] it was 3.53%. The Percent Effect amounted to 11.9% in assay [6]; 4.91% in the assay filed under Homo sapiens; 2.1% in assay [7]; 5.13% in assay [8]; 0.856% in assay [9].
Turning to `COC(=O)[C@H](C)NC(=O)c1cc(-c2cccc(Cl)c2)no1`, the Percent Effect is -6.04% in [1]; 5.26% in [2]; -4.37% in assay [3]; -0.548% in assay [4]; 2.43% with Trypanosoma cruzi; -4.73% in assay [5]. In addition, the Percent Effect is 21.2% in assay [6]; 6.45% in the assay filed under Homo sapiens; 5.32% in assay [7]; 10.4% in assay [8]; -8.08% in assay [9].
Consider `COc1ccc(C2=CCN(C(=O)CN(C)Cc3ccoc3)CC2)cc1`, for which the Percent Effect in assay [1] is -6.75%; in assay [2] it was 7.59%; in assay [3] it was -2.65%; in [4] it was 5.81%; with Trypanosoma cruzi, 11.6%; in assay [5], -5.32%. Further, the Percent Effect in [6] is 10.4%; in the assay filed under Homo sapiens, 28.5%; in assay [7] it was 8.37%; in assay [8], 21.5%; in assay [9] it was -11.7%.
